Some test systems named below: NCI-H23 lung; NCI-H226 lung; NCI-H322M lung; HOP-62 NSCLC; NCI-H460 lung; HOP-92 NSCLC; NCI-H522 lung; A549/ATCC NSCLC; COLO 205 colon; DU-145 prostate; K-562 leukemia; MALME-3M melanoma; MDA-MB-231 breast; RXF 393 renal; SF-268 CNS; SF-295 CNS; SF-539 CNS; UACC-257 melanoma; M14 melanoma; 786-0 renal.
Holding throughout (test): NCI-60 one-dose screen, 48 h (100 = growth as untreated, 0 = no growth, -100 = all killed)
Common to all, as to conditions: 10 µM unless noted

This is part of a sample that, as a whole, favours compounds with a hit. Of some 83,000 tested, about 20% had one in any assay.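 48-hour exposure, single concentration, 96-well plates; percent growth endpoint where 0 means no net growth. Active: below 10.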 Unmarked numbers belong to inactive results. Calls of active or inactive are those of the source.

For the compound `CCOC(=O)c1cc(C(=O)c2ccc(OC)c(OC)c2)n2ccc(/C=C/c3cc[n+](CC(=O)c4ccc(OC)c(OC)c4)cc3)cc12`, the growth was 93.5% in the assay on NCI-H23 lung; 99.2% with NCI-H226 lung; 99% in the assay on NCI-H322M lung; 101% in the assay on HOP-62 NSCLC; 98.6% in the assay on NCI-H460 lung; 110% in the assay with HOP-92 NSCLC. Besides, the growth with NCI-H522 lung was 85.5%; in the assay on A549/ATCC NSCLC, 95.9%; in the assay with COLO 205 colon, 114%; in the assay on DU-145 prostate, 96.3%; in the assay with K-562 leukemia it was 78.2%; in the assay with MALME-3M melanoma, 97.3%. For the same compound, the growth was 89.4% in the assay with MDA-MB-231 breast; 111% in the assay on RXF 393 renal; 99.5% in the assay on SF-268 CNS; 102% in the assay with SF-295 CNS; 87.3% in the assay with SF-539 CNS; 98.7% with UACC-257 melanoma. The growth in the assay with M14 melanoma is 96.9%.

Take `CCOC(=O)c1cc(C(=O)c2cc(OC)cc(OC)c2)n2ccc3ccccc3c12`: the growth in the assay with NCI-H23 lung is 81.5%; in the assay with NCI-H226 lung it was 91.8%; in the assay with NCI-H322M lung, 91.1%; in the assay with HOP-62 NSCLC, 70.7%; in the assay with NCI-H460 lung it was 101%; in the assay on HOP-92 NSCLC, 111%. Moreover, the growth was 83.3% with NCI-H522 lung; 77.9% in the assay on A549/ATCC NSCLC; 115% with COLO 205 colon; 100% in the assay with DU-145 prostate; 98.7% in the assay with K-562 leukemia; 99.1% in the assay on MALME-3M melanoma. For the same compound, the growth in the assay on MDA-MB-231 breast is 80.1%; in the assay with RXF 393 renal it was 61.5%; in the assay on SF-268 CNS, 78.1%; with SF-295 CNS, 94.9%; in the assay on SF-539 CNS, 74.1%; in the assay with UACC-257 melanoma, 93.4%. Also, the growth in the assay with M14 melanoma was 105%.

With `c1ccc2c(-c3c[nH]c4ccccc34)c3c(cc2c1)[nH]c1ccccc13`, the growth was 69.9% with NCI-H23 lung; 86.2% with NCI-H226 lung; 83.7% in the assay with NCI-H322M lung; 60.4% in the assay on HOP-62 NSCLC; 68.9% in the assay with NCI-H460 lung; 83.3% in the assay on HOP-92 NSCLC. The growth was 51.7% in the assay with NCI-H522 lung; 51.9% with 786-0 renal; 83.3% in the assay with COLO 205 colon; 93.7% in the assay with DU-145 prostate; 25.1% in the assay with K-562 leukemia; 78.9% in the assay with MALME-3M melanoma. Also, the growth is 71.6% with MDA-MB-231 breast; 33.5% in the assay with RXF 393 renal; 66.7% in the assay with SF-268 CNS; 85.4% in the assay on SF-295 CNS; 59% with SF-539 CNS; 77.6% with UACC-257 melanoma. Moreover, in the assay with M14 melanoma, the growth was 39.2%.

For the compound `Cc1ccc(-n2cc(-c3ccccc3)c3c2N=NN2CCN=C32)cc1`, the growth in the assay with NCI-H23 lung was 93.1%; in the assay on NCI-H226 lung, 82.3%; in the assay on NCI-H322M lung, 97.4%; with HOP-62 NSCLC, 97.4%; in the assay with NCI-H460 lung, 104%; in the assay on HOP-92 NSCLC, 102%. The growth in the assay with NCI-H522 lung is 90.2%; in the assay on 786-0 renal it was 99.3%; in the assay with COLO 205 colon, 120%; in the assay with DU-145 prostate, 113%; with K-562 leukemia, 87%; in the assay with MALME-3M melanoma, 104%. The growth is 85.9% in the assay on MDA-MB-231 breast; 109% with RXF 393 renal; 96.8% in the assay with SF-268 CNS; 96.5% in the assay on SF-295 CNS; 101% in the assay on SF-539 CNS; 113% in the assay with UACC-257 melanoma. Moreover, in the assay with M14 melanoma, the growth was 104%.

Consider `CCOC(=O)C1=C(C)NC(SCc2cc(=O)oc3ccc(F)cc23)=N[C@@H]1c1cccc2ccccc12`, for which the growth with NCI-H23 lung was 94.3%; in the assay with NCI-H226 lung, 103%; with NCI-H322M lung it was 102%; with HOP-62 NSCLC, 90.8%; in the assay with NCI-H460 lung, 105%; in the assay on HOP-92 NSCLC, 86.7%. For the same compound, the growth in the assay on NCI-H522 lung was 84.8%; in the assay with 786-0 renal, 93.4%; with DU-145 prostate it was 98.5%; in the assay with K-562 leukemia, 79.7%; with MALME-3M melanoma it was 112%; in the assay with MDA-MB-231 breast, 77.7%. In addition, the growth was 117% in the assay on RXF 393 renal; 94.3% in the assay on SF-268 CNS; 97.9% in the assay on SF-295 CNS; 114% with SF-539 CNS; 109% in the assay on UACC-257 melanoma; 102% in the assay with M14 melanoma.

Take `O=C(NCCc1ccccc1)Nc1ccc2cc3ccc(NC(=O)NCCc4ccccc4)cc3nc2c1`: the growth was 10.3% in the assay with NCI-H23 lung; 88.7% with NCI-H226 lung; 19.2% in the assay with NCI-H322M lung; 39.4% in the assay with HOP-62 NSCLC; 16.8% with NCI-H460 lung; 68.1% in the assay with HOP-92 NSCLC. In addition, the growth with NCI-H522 lung was -10.8% (active); in the assay on 786-0 renal it was 38.4%; in the assay with COLO 205 colon it was 10.8%; in the assay with DU-145 prostate, 29.2%; in the assay on K-562 leukemia, 1.41% (active); in the assay on MALME-3M melanoma, -13.8% (active). Besides, the growth in the assay on MDA-MB-231 breast was -17.5% (active); with RXF 393 renal it was -21.5% (active); in the assay on SF-268 CNS it was -54.2% (active); in the assay with SF-295 CNS, 0.203% (active); in the assay with SF-539 CNS it was -61.7% (active); in the assay on UACC-257 melanoma, 85.6%. For the same compound, the growth in the assay on M14 melanoma is 33.8%.

Regarding `O=C(Nc1ccc(Cl)cc1)c1cc(NCc2cc(O)ccc2O)ccc1O`, the growth is 93.2% in the assay on NCI-H23 lung; 95.2% in the assay with NCI-H226 lung; 94.9% with NCI-H322M lung; 102% in the assay with HOP-62 NSCLC; 98.7% in the assay with NCI-H460 lung; 80.4% with HOP-92 NSCLC. Also, the growth with NCI-H522 lung is -59.7% (active); with 786-0 renal, 95.6%; in the assay with COLO 205 colon it was 105%; with DU-145 prostate it was 100%; in the assay with K-562 leukemia it was 41.9%; in the assay with MALME-3M melanoma it was 80.2%. The growth in the assay with MDA-MB-231 breast was 69.1%; in the assay on RXF 393 renal it was 67.1%; in the assay on SF-268 CNS, 77.2%; in the assay with SF-295 CNS, 116%; in the assay with SF-539 CNS, 43.5%; in the assay on UACC-257 melanoma it was 77.3%. The growth in the assay on M14 melanoma was 102%.

For the compound `O=C1c2c(c3c4cccc(F)c4[nH]c3c3ccc4ccccc4c23)C(=O)N1O`, the growth was 56.2% in the assay on NCI-H23 lung; 54.1% with NCI-H226 lung; 64% in the assay with NCI-H322M lung; 63.2% with HOP-62 NSCLC; 10.9% in the assay on NCI-H460 lung; 79.1% with HOP-92 NSCLC. Moreover, the growth in the assay with NCI-H522 lung was 30%; in the assay with 786-0 renal, 70.7%; in the assay on COLO 205 colon, 57.4%; with DU-145 prostate, 55.1%; in the assay with MALME-3M melanoma it was 76.8%; in the assay on MDA-MB-231 breast, 70.8%. The growth is 46.9% in the assay with RXF 393 renal; 32.5% with SF-268 CNS; 47.9% in the assay on SF-295 CNS; 40.4% in the assay with SF-539 CNS; 67.5% with UACC-257 melanoma; 38.3% with M14 melanoma.

Values taken from PubChem BioAssay (NCI).
